# Data published in ChEMBL document CHEMBL4513216, “Probing the Open Global Health Chemical Diversity Library for Multistage-Active Starting Points for Next-Generation Antimalarials” (ACS Infect Dis, 2020).
# About 2,700 (4%) of roughly 68,000 compounds showed an effect of 50% or more. Only a selection was taken, and strong results are over-represented in it overall.
# Test system: Plasmodium berghei
# Assay: Screen against P. berghei liver stage (PbLuc), transformed with Luciferase, at 2uM
# Format: functional, HepG2
# Settings: tested at 2 uM
row,Structure (SMILES),INHIBITION [%]
1,Cc1cccc(N(C)S(=O)(=O)c2cc(C(=O)O)cs2)c1,68.24
2,O=C1NCCCCC1Sc1n[nH]c(=O)n1C1CC1 (stereo not given),-5.76
3,CN(Cc1ncnn1C)C(=O)CCn1ccc2ccccc21,-2.19
4,Cn1c2ccccc2c2ncn(CCN3CCOCC3)c(=O)c21,61.75
5,Cc1cnc(CNCc2cnc(-c3ccccc3C)s2)cn1,58.53
6,O=C(NCc1cc[nH]n1)NCC(c1ccco1)N1CCCC1 (stereo not given),-4.1
7,c1cnc(-c2nn3c(CN4CCCCCC4)nnc3s2)cn1,55.73
8,O=C(c1cc(C2CC2)[nH]n1)N1CCN(Cc2ccccc2)CC1,5.52
9,CCOC(=O)CCNC(=O)N1CCOC(Cc2cccc(OC)c2)C1 (stereo not given),25.37
10,c1ccc(-n2cc(CNCC3CCCN3c3cccnn3)cn2)cc1 (stereo not given),-7.13
11,Clc1ccccc1OCCc1cc(C2CCNC2)n[nH]1 (stereo not given),16.14
12,Cc1cccc(CN2CCc3cc(C(=O)O)c(N(C)C)nc3CC2)n1,30.19
13,COC(=O)c1cccc(C(=O)NCc2ccco2)n1,-15.05
14,COc1ccc(OC)c(C2CCN(C(=O)C3CCC(O)CC3)C2)c1 (stereo not given),55.36
15,COc1ccc(CCN2CC(n3nc(C)cc3C)C2)cc1,33.55
16,O=C1NCCCCC1NS(=O)(=O)N1CCCCCC1 (stereo not given),-4.89
17,CCc1ccc(NC(=O)N2C[C@H]3CC[C@@]4(N=C(C)N(C)C4=O)[C@H]3C2)cc1,17.4
18,CCn1cc(S(=O)(=O)Nc2ccc3[nH]c(C4CCC4)nc3c2)cn1,-16.18
19,Cc1c(-c2nc(-c3cccc(CN4CCOCC4)c3)no2)cnn1C,35.56
20,Cc1cnn(CCC(=O)N2CCN(C(=O)C3CC3)[C@@H]3CS(=O)(=O)C[C@@H]32)c1,59.94
21,CN(C)C(=O)N1CCN(c2ccc3ccc(C(=O)NC4CC4)cn23)CC1,23.26
22,CC(C)c1cc(N[C@@H](CO)C(N)=O)n2nccc2n1,50.42

row,Structure (SMILES),INHIBITION [%]
1,Cc1cnn(CCC(=O)N2CCCN(c3ccccc3C#N)CC2)c1,-43.47
2,CN(Cc1cnc(N)nc1)C(=O)c1coc(COc2ccccc2)n1,-31.73
3,CN(C)CCCn1ccnc1C1CCCN(c2ncc(Cl)cc2F)C1 (stereo not given),-18.59
4,CC(C)c1nnc2n1CCN(Cc1nc(-c3ccoc3)no1)C2,7.01
5,COCCN1CCC2(CC1)CC(NC(=O)CN(C)C)c1ccccc1O2 (stereo not given),48.52
6,COc1cc(C2(C(=O)N3CCN(CC(C)(C)O)CC3)CC2)ccc1C,17.48
7,CC(O)(CNC(=O)c1c(F)cccc1Cl)C1CC1 (stereo not given),-21.74
8,Cc1cc(C)n(CC2CCCCN2CC(=O)N(C)Cc2ccco2)n1 (stereo not given),40.82
9,CC(C)COc1cncc(NCCc2nnc3ccccn23)n1,39.02
10,CCOC(=O)[C@@H]1[C@@H](c2ccccc2)CN2CCN(C(C)=O)C[C@H]12,40.13
11,COc1c(CNCc2ccnc(N(C)C)c2)c(C(C)C)nn1C,18.85
12,O=C1COC2(CCN(Cc3nccs3)CC2)CN1CC1CC1,7.86
13,Cc1cccc(C(C(=O)N(C)Cc2ccon2)N(C)C)c1 (stereo not given),-2.69
14,CC(C)(C)C(O)CCNC(=O)c1ccc(F)cc1Cl (stereo not given),-9.71
15,CCc1noc(CN2CCCC(Cn3nc(C)nc3C)C2)n1 (stereo not given),21.39
16,COCCC(C)NS(=O)(=O)c1ccc(C)c(N(C)C)c1 (stereo not given),52.6
17,CC(C)CN1CCCn2nc(CNC(=O)Cc3cccc(O)c3)cc2C1,49.95
18,Cc1nn(C)c(C)c1Cc1nc(N(C)C)no1,20.71
19,Cc1nc(-n2nc(C3CC3)cc2NC(=O)C(C)C)[nH]c(=O)c1C,55.52
20,O=C(c1cc(=O)[nH]c(=O)[nH]1)N1CCCCC1c1nc2cc(F)ccc2[nH]1 (stereo not given),-18.49
21,CC(CC(=O)Nc1ncn(CC(=O)NCc2ccccc2)n1)C1CC1 (stereo not given),-1.21
22,O=C(C1CCCCO1)N1CCc2ncnc(NCc3ccon3)c2CC1 (stereo not given),59.58

row,Structure (SMILES),INHIBITION [%]
1,Cc1nn(C)c(C)c1NC(=O)Nc1cccnc1N1CCCC1,15.28
2,Cc1cccc(CSc2nnc(C)n2CC(N)=O)c1,20.41
3,COc1c[nH]c(C(=O)Nc2nc(C)cs2)cc1=O,79.68
4,Clc1cc(N2CCC(N3CCCC3)CC2)nc2[nH]ccc12,25.13
5,Cc1nn2cccnc2c1C(=O)N1CCCC(n2ccnc2C)C1 (stereo not given),56.02
6,COc1ccc(Cl)cc1C(C(=O)O)N(C)Cc1ccon1 (stereo not given),-35.07
7,Cc1ccc(Oc2cc(F)ccc2O[C@@H]2CCC[C@@H](N)[C@H]2O)cc1,6.13
8,COc1ccc(CNC(C)c2cnn(C)c2)cc1OC1CCCC1 (stereo not given),51.76
9,c1cnc(NCc2cncc3c2CCN(Cc2ccsc2)C3)nc1,46.11
10,Cc1ccc(-c2cn[nH]c2C2CCCN(c3nccc(N)n3)C2)cc1 (stereo not given),58
11,Cc1c(F)cccc1CN1CCn2nc(CNC(=O)N(C)C)cc2C1,21.08
12,O=C(Cn1cc(-n2cccc2)cn1)NCC1CCC1,-28.99
13,CNC(=O)C1(C)CN(S(=O)(=O)c2cccc(OC)c2)CCO1 (stereo not given),-4.78
14,CC(C)(C)c1n[nH]c(C2CN(C(=O)c3ccsc3)CCO2)n1 (stereo not given),31.19
15,CCN1C(=O)CCCC12CCCN(C(=O)c1cc(C)oc1C)C2 (stereo not given),19.09
16,Cc1ccccc1CCCN1CCS(=O)(=O)CC1C (stereo not given),-31.95
17,CCc1cnc(CN(C(C)=O)C2CCN(Cc3nccn3C)C2)o1 (stereo not given),10.22
18,CN(C)C(=O)CO[C@H]1CN(Cc2ccc(F)cc2)[C@@H]2CCCO[C@H]12,-84.27
19,COCC(O)CN(C)c1ccnc2ccc(Cl)cc12 (stereo not given),-33.34
20,Cc1cc(C)c(C(=O)N2CCCC(C(=O)CCc3ccccc3)C2)cn1 (stereo not given),0.73
21,CCOCC1c2c(ncn2C)CCN1C(=O)c1cscn1 (stereo not given),16.78
22,c1cncc(COC2COC3(CCN(c4cnccn4)CC3)C2)c1 (stereo not given),-16.36

row,Structure (SMILES),INHIBITION [%]
1,Cc1nc(CN2CCCN(C(=O)c3c(C)oc(C)c3C)CC2)cs1,59.54
2,COc1cc(S(=O)(=O)N2CCCc3ccccc32)cc(C(=O)O)c1OC,56.72
3,Cn1cc(C(=O)CC2CCCN2C(=O)c2ccncc2F)cn1 (stereo not given),-5.09
4,Cc1ccc(C2COCCN2C(=O)c2ccc(C)s2)o1 (stereo not given),3.63
5,COCCN1CCC2(CC1)CN(C(=O)c1cccs1)CCO2,57.31
6,Cc1nc(CCCNC(=O)C2CC(=O)N(C(C)(C)C)C2)sc1C (stereo not given),13.87
7,Cc1nc(C)n(CC2CCCN(c3ncnc4ccsc34)C2)n1 (stereo not given),-20.93
8,Cc1c(CN2CCCC(C(=O)Nc3ccccc3)C2)cc(C#N)n1C (stereo not given),9.63
9,N#Cc1nc(COc2ccc3c(c2)OCO3)oc1N1CCCC1,-9.89
10,Cc1cccc2c1ccn2CC(=O)NC[C@@H]1CCCN2CCCC[C@H]12,-7.52
11,CC(=O)NCCNC(=O)NCCCc1cccc(F)c1,31.55
12,CC(C)(C)c1n[nH]c(C2CN(C(=O)CCC3CC3)CCO2)n1 (stereo not given),60.31
13,Cn1nc(Cn2ccnc2)c2c1CN(Cc1ccoc1)C2,4.26
14,Cc1ccc(CCC(C)NC2CCN(C(N)=O)CC2)cc1 (stereo not given),-5.43
15,Cc1cccc(CN2CC[C@H]3[C@H]2CCN3C(=O)c2cnn(C)c2)n1,51.4
16,COCc1ncc(CN2CCC3(CCNCC3)CC2)cn1,-8.84
17,O=C(NCC1CC1)C1CN(C(=O)c2ccco2)CC12CCOCC2 (stereo not given),14.39
18,CC(C)c1nnc2n1CCN(CC(=O)N1CCc3sccc3C1)C2,-38.92
19,O=C(O)c1nnn(-c2ccc(C(F)(F)F)cc2)c1-c1ccncc1,-40.92
20,O=C(NCc1c(F)cccc1Cl)c1cc(CN2CCCC(O)C2)on1 (stereo not given),52.51
21,COC(=O)C1CCN(C(=O)NCC(C)Cc2cccs2)CC1 (stereo not given),55.39
22,Cn1nccc1-c1nc2c(cc1C(=O)O)CCN(C(=O)C1CC1)CC2,-28.2

row,Structure (SMILES),INHIBITION [%]
1,O=C(NCCO)c1coc(Cn2cnc3ccccc32)n1,5.82
2,NC(=O)c1cc2c(nc1Oc1ccc(CN3CCCC3)cc1F)CCC2,12.21
3,CCc1nc(CN(C)C2CCN(CCc3ccncc3)C2)no1 (stereo not given),-11.16
4,CSCCC(=O)N1CCN(CC(O)C(C)(C)C)CC1 (stereo not given),32.1
5,COc1ccc(CCC(=O)NC2CCC(O)CC2)cc1OC (stereo not given),-59.24
6,Cc1cccc(O[C@H]2COCCN(Cc3sc(C)nc3C)C2)n1,17.64
7,CC(=O)N1CCC2(CC1)COCCN2CCN(C)C,0.04
8,CC(C)c1cc(C(=O)NCCCN(C)C)nc(N2CCCC2)n1,27.54
9,COc1c(CNC2CCN(C(C)(C)C)CC2)c(C(C)C)nn1C,51.19
10,O=C(NCc1cnc2n1CCN(CC1CCOCC1)C2)c1ccno1,-14.52
11,Cc1nc(CN2CC[C@@H]3O[C@@H](C(=O)N4CCOCC4)C[C@@H]32)cs1,34.24
12,CC(C)C(=O)N(C)Cc1nc(N2CCCC2)ncc1-c1ccncc1,-6.41
13,Cc1cc(NCc2cc3n(n2)CCCN(C(=O)C2CCC2)C3)ncn1,19.13
14,Cc1noc(C)c1-c1cccc(CC2CCN(C(=O)c3cc[nH]n3)C2)n1 (stereo not given),-8.23
15,O=C(c1cncc(NCC2COc3ccccc3C2)n1)N1CCCCC1 (stereo not given),31.05
16,Cc1cnc(CN(C)C2CCN(CC(=O)Nc3nccs3)C2)o1 (stereo not given),23.24
17,CN1CCC(N(C)C(=O)CSc2ccc(F)c(F)c2)C1=O (stereo not given),-15.11
18,CS(=O)(=O)NCc1ncn2c1CN(CCN1CCCC1)CCC2,10.64
19,CCNC(=O)N(C)C(c1ccccc1)c1ccccn1 (stereo not given),-18.26
20,C[C@@H]1CN(C(=O)c2ccc(Br)cc2F)CC(C(N)=O)O1 (stereo not given in full),57.34
21,CCNc1ncc(C(=O)NCc2cccc(OC(F)(F)F)c2)cn1,-15.83
22,CC(=O)N(Cc1noc(C)n1)C1CCN(Cc2ccccn2)C1 (stereo not given),6.31
